Assay results: PubChem BioAssay (NCATS)
Inconclusive results are not listed. Values without a mark were called inactive. Active and inactive are the calls of the source. Calls follow the shape of the dose curve; as a rule, active = well fitted cell-killing curve with a large enough effect; inconclusive = small, poorly fitted or top-dose-only effect, or effect the other way; inactive = flat fitted curve, though single readings scatter.

Assay: S16 Schwann cell viability assay (CellTiter-Glo assay) (AID 624031);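 also: cellular ATP luminescence as a viability measure; nearly all actives have a fitted effect of over 70% in size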
Settings: S16 rat Schwann cells viability, 24 h; series mostly up to 57.5 µM; activity change, negative = cytotoxicity: at the top concentration
Excerpt: Charcot-Marie-Tooth-Association [CMTA]
National Center for Advancing Translational Sciences [NCATS]
Charcot-Marie-Tooth (CMT) disease was first characterized by Jean-Martin Charcot and Pierre Marie in France and, independently, by Howard Henry Tooth in England in 1886. CMT is one of the most common inherited neurological diseases, affecting approximately 1 in 2,500 Americans. […] The most prevalent type of CMT is known as CMT1A and caused by a duplication of the PMP22 gene which leads to over-expression of this protein. PMP22 is a glycosylated intrinsic membrane protein accounting for 2-5% of the myelin protein content, and its over-expression results in demyelination and subsequently axonal loss.
A pair of cellular transcription-based assays was developed in the S16 rat Schwann cell lines (Hai, M., et al., 2002) stably transfected with orthogonal reporters - firefly luciferase (Fluc) and beta-lactamase (beta-Lac) - whose expression is driven by an intronic regulatory element of the PMP22 gene (Jones, E.A., et al., 2011) to recapitulate endogenous expression of PMP22. A comprehensive library of approved drugs, the NCGC Pharmaceutical Collection (Huang, R., et al., 2011), was screened in the cross-validating platform of the orthogonal reporter assays to identify drug modulators inhibitory towards PMP22 expression.
A set of counter-screens was devised to address non-specific activity of the library. An ATP-dependent CellTiter-Glo assay (developed by Promega Corp) was utilized to control cell viability. In addition, biochemical Fluc enzyme assay was performed to assess direct inhibition of the Fluc enzymatic activity.
Hai, M., Muja, N., DeVries, G.H., Quarles, R.H. and Patel, P.I. Comparative analysis of Schwann cell lines as model systems for myelin gene transcription studies. J Neurosci Res, 2002. 69(4): pp 497-508
Huang, R., Southall, N., Wang, Y., Yasgar A., Shinn P., Jadhav, A. , Nguyen, D.-T. and Austin, C.P., The NCGC pharmaceutical collection: a comprehensive resource of clinically approved drugs enabling repurposing and chemical genomics. Sci Transl Med, 2011. 3(80): p. 80ps16.
Native S16 cells were seeded in white solid-bottom 1536 well plates at between 500-750 cells/6uL in DMEM medium containing 10% FBS, w/o phenol red. After overnight incubation at 37 degree Celsius/5% C02, 23 nL of compounds or DMSO were delivered to each well using a pin tool, followed by 24h-incubation at 37 degree Celsius/5% C02. Then one volume of CellTiter-Glo assay reagent (Promega) was added to each well for cell viability measured by a ViewLux plate reader (PerkinElmer). The % activity was determined by normalizing to the average readings from wells containing no cells relative to DMSO-treated cells (0% Activity). The concentration-effect curves were then classified based on curve quality (r2), response magnitude and degree of measured activity.

For C/C1=C2/[N-]C(C(CC(N)=O)[C@@]2(C)CCC(=O)NCC(C)OP(=O)([O-])O[C@H]2[C@@H](O)[C@@H](n3cnc4cc(C)c(C)cc43)O[C@@H]2CO)[C@]2(C)N=C(/C(C)=C3N=C(/C=C4N=C1C(CCC(N)=O)C\4(C)C)[C@@H](CCC(N)=O)[C@]\3(C)CC(N)=O)[C@@H](CCC(N)=O)[C@]2(C)CC(N)=O.CC(=O)O.[Co] (stereo not given in full), which “activity change, negative = cytotoxicity” value is on record?
The value was 0%.

For CC(=O)NC[C@@H]1CN(c2ccc(N3CCOCC3)c(F)c2)C(=O)O1, which “activity change, negative = cytotoxicity” value is on record?
The value was -0.501%.

With COc1cccc(OC)c1C(=O)NC1C(=O)N2C1SC(C)(C)C2C(=O)O (stereo not given) as the molecule, how does the “activity change, negative = cytotoxicity” value read?
Its value is 20%.

With NCCCCC(N)C(=O)O (stereo not given) as the molecule, how does the “activity change, negative = cytotoxicity” value read?
The value was 8.49%.

With C[C@H](O)[C@@H]1C(=O)N2C(C(=O)O)=C(SCCN=CN)C[C@@H]12 as the molecule, how does the “activity change, negative = cytotoxicity” value read?
The value was 18.6% [at 25.7 µM].

With Cc1onc(-c2c(F)cccc2Cl)c1C(=O)NC1C(=O)N2C1SC(C)(C)C2C(=O)O (stereo not given) as the molecule, how does the “activity change, negative = cytotoxicity” value read?
The value was 0.729%.

For CCN(CC)C(=O)Nc1ccc(OC[C@H](O)CNC(C)(C)C)c(C(C)=O)c1, which “activity change, negative = cytotoxicity” value is on record?
Its value is -26%.

For C[C@@H](O)[C@@H]1C(=O)N2C(C(=O)O)=C([C@H]3CCCO3)S[C@H]12, which “activity change, negative = cytotoxicity” value is on record?
The value was -17.6%.

For CCCCC(=O)OCC(=O)[C@]1(O)Cc2c(O)c3c(c(O)c2[C@H](OC2CC(NC(=O)C(F)(F)F)C(O)C(C)O2)C1)C(=O)c1c(OC)cccc1C3=O (stereo not given in full), which “activity change, negative = cytotoxicity” value is on record?
The value was -1.45%.

With NC(CSSCC(N)C(=O)O)C(=O)O (stereo not given) as the molecule, how does the “activity change, negative = cytotoxicity” value read?
Its value is -1.26%.

For CCN(CC)C(=O)[C@@]1(c2ccccc2)C[C@@H]1CN, which “activity change, negative = cytotoxicity” value is on record?
Its value is 4.68%.

Which “activity change, negative = cytotoxicity” value does the source give for Cc1cncc(C(=O)O)[n+]1[O-] here?
Its value is -14.3%.

With CNC1=CN(O)C(c2ccccc2)=c2cc(Cl)ccc2=N1 as the molecule, how does the Potency read?
The Potency was “inactive”.

With OCC(O)C(O)C(O)C(O)CO (stereo not given) as the molecule, how does the Potency read?
The Potency was “inactive”.

For O=c1[nH]c(=O)n(C2C[C@H](O)[C@@H](CO)O2)cc1C(F)(F)F (stereo not given in full), which “activity change, negative = cytotoxicity” value is on record?
The value was -3.15%.

With CC1(C)O[C@@H]2C[C@H]3[C@@H]4CCC5=CC(=O)C=C[C@]5(C)[C@H]4C(O)C[C@]3(C)[C@]2(C(=O)CO)O1 (stereo not given in full) as the molecule, how does the “activity change, negative = cytotoxicity” value read?
Its value is -14.2%.

Which “activity change, negative = cytotoxicity” value does the source give for OCC1O[C@H](Oc2ccc(O)cc2)C(O)C(O)C1O (stereo not given in full) here?
Its value is -1.08%.

With CC(=O)NC1[C@H]([C@H](O)[C@H](O)CO)OC(C(=O)O)=C[C@H]1N=C(N)N (stereo not given in full) as the molecule, how does the “activity change, negative = cytotoxicity” value read?
Its value is 2.26%.

With CO/N=C(/C(=O)N[C@@H]1C(=O)N2C(C(=O)O)=C(CSC(=O)c3ccco3)CSC12)c1csc(N)n1 (stereo not given in full) as the molecule, how does the “activity change, negative = cytotoxicity” value read?
Its value is 6.59%.

Which “activity change, negative = cytotoxicity” value does the source give for COc1cc(/C=C2\CCC/C(=C\c3ccc(O)c(OC)c3)C2=O)ccc1O here?
Its value is -18.1%.

Which “activity change, negative = cytotoxicity” value does the source give for COc1cc2c(cc1O)CCN[C@@]21CS[C@H]2c3c(OC(C)=O)c(C)c4c(c3C(COC1=O)N1C2C2c3c(cc(C)c(OC)c3O)CC([C@@H]1O)N2C)OCO4 (stereo not given in full) here?
Its value is 6.63%.

With O=C(O)c1ccc(N[C@@H]2OC[C@@H](O)[C@@H](O)[C@@H]2O)cc1 as the molecule, how does the “activity change, negative = cytotoxicity” value read?
Its value is -9.81%.

Which “activity change, negative = cytotoxicity” value does the source give for CC1=C(c2ccc(NN=C(C#N)C#N)cc2)NNC(=O)C1 here?
Its value is 11.9%.

With CNC1C(O)C(OC2C(N)CC(N)C(OC3OC(CN)=CCC3N)C2O)OCC1(C)O (stereo not given) as the molecule, how does the “activity change, negative = cytotoxicity” value read?
The value was 0%.

With Nc1nc(Cl)nc2c1ncn2[C@@H]1O[C@H](CO)[C@H](O)C1F (stereo not given in full) as the molecule, how does the “activity change, negative = cytotoxicity” value read?
The value was 3.58%.

With CO[C@H]1OC2O[C@@]3(C)CC[C@H]4[C@H](C)CC[C@@H]([C@H]1C)[C@@]24OO3 (stereo not given in full) as the molecule, how does the “activity change, negative = cytotoxicity” value read?
The value was 15.2%.

For O=C(O)c1ccccc1-c1c2ccc(=O)cc-2oc2cc(O)ccc12, which “activity change, negative = cytotoxicity” value is on record?
The value was -0.0031%.

Which “activity change, negative = cytotoxicity” value does the source give for CCN(CC)CCOCCOC(=O)C(CC)(CC)c1ccccc1 (tested in a mixture with another compound) here?
The value was -14.5%.

With C#C[C@@]1(O)CC[C@@H]2[C@H]3CCC4=C/C(=N\O)CC[C@H]4[C@@H]3CC[C@]21CC as the molecule, how does the “activity change, negative = cytotoxicity” value read?
The value was 4.55%.

With CO/N=C(/C(=O)N[C@@H]1C(=O)N2C(C(=O)O)=C(CSc3nc(C)c(CC(=O)O)s3)CS[C@H]12)c1csc(N)n1 as the molecule, how does the “activity change, negative = cytotoxicity” value read?
Its value is -3.84%.

With C/C=C1/NN(CCCN2CCN(c3cccc(Cl)c3)CC2)C(=O)N1CCOc1ccccc1 as the molecule, how does the “activity change, negative = cytotoxicity” value read?
The value was -24%.

For C[n+]1c2cc(N)ccc2cc2ccc(N)cc21, which “activity change, negative = cytotoxicity” value is on record?
The value was 16.7%.

For O=C1Oc2ccccc2C(=O)C1C(CC(O)c1ccc(-c2ccc(Br)cc2)cc1)c1ccccc1 (stereo not given), which “activity change, negative = cytotoxicity” value is on record?
The value was -21.2%.

For C[C@]12CCC(=O)C=C1[C@@H]1C[C@H]1[C@H]1[C@@H]3[C@@H]4C[C@H]4[C@@]4(CCC(=O)O4)[C@@]3(C)CC[C@@H]12, which “activity change, negative = cytotoxicity” value is on record?
Its value is -19%.

For OC[C@@H](O)C(O[C@@H]1O[C@@H](CO)[C@H](O)[C@H](O)[C@H]1O)[C@H](O)[C@@H](O)CO (stereo not given in full), which “activity change, negative = cytotoxicity” value is on record?
The value was -20.6%.

With CCOc1ccccc1O[C@@H](c1ccccc1)[C@@H]1CNCCO1 as the molecule, how does the “activity change, negative = cytotoxicity” value read?
Its value is -15.6%.

With O=C(NC(CO)C(O)c1ccc([N+](=O)[O-])cc1)C(Cl)Cl (stereo not given) as the molecule, how does the “activity change, negative = cytotoxicity” value read?
The value was -9.84%.

For CC(CN1CC(=O)NC(=O)C1)N1CC(=O)NC(=O)C1 (stereo not given), which “activity change, negative = cytotoxicity” value is on record?
Its value is -18%.

With N#C/C(=C1/SCC(c2ccccc2Cl)S1)n1ccnc1 (stereo not given) as the molecule, how does the “activity change, negative = cytotoxicity” value read?
Its value is 9.71%.

Which “activity change, negative = cytotoxicity” value does the source give for CCC1OC(=O)C[C@H](O)C(C)[C@@H](O[C@@H]2OC(C)C(O)C(N(C)C)C2O)C(CCN2CC(C)CC(C)C2)CC(C)C(=O)/C=C/C(C)=C\[C@@H]1COC1OC(C)C(O)C(OC)C1OC (stereo not given in full) here?
The value was -3.25%.
